Compounds with a hit are over-represented: about 3.5% of the library has one in this group of screens.
GPR151 activ – activators of human GPR151, primary screen, cell-based, PathHunter beta-arrestin, luminescence; G-protein coupled receptor 151 (Homo sapiens), Q8TDV0; activation, % at 11.2 µM; actives 1% (n = 650,000); PathHunter beta-arrestin GPR151 cells; in the data active = activation above about 4.9%;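 note: 0% = median of compound wells and 100% = cells with positive control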
FBW7 act – FBW7 E3 ligase activators, primary screen, biochemical, AlphaScreen, human; F-box/WD repeat-containing protein 7 (Homo sapiens), Q969H0; AlphaScreen FBW7–phospho-cyclin E peptide binding, activator screen; normalized activity (activation), % at 26.1 µM; actives 0.13% (n = 650,000); AID 1259310, 2017; in the data active = normalized activity above about 1.9%;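 note: purified mutant Fbw7 with reduced substrate affinity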
Target sequence (Q969H0 whole entry, looked up): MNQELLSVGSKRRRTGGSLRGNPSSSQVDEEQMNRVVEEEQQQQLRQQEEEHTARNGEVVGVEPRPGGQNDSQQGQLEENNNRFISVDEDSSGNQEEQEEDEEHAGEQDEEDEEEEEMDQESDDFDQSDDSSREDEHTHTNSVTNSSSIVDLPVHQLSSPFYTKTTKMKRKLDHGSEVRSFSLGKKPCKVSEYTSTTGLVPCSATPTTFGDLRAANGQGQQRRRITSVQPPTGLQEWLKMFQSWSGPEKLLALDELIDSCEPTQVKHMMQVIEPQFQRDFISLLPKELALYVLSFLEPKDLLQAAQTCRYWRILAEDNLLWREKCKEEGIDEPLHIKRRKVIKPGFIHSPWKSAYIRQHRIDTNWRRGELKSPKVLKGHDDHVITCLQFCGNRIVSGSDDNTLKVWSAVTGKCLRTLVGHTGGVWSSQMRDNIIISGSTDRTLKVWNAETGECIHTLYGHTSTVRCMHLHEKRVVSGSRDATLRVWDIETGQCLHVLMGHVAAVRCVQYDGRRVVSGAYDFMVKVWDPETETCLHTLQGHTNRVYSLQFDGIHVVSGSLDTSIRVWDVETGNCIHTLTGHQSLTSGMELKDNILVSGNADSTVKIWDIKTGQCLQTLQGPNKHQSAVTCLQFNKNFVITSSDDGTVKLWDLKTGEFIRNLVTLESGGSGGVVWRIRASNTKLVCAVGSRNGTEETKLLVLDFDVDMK
MITF primary – MITF inhibitors, primary screen, biochemical, AlphaScreen, human. actives 0.91% (n = 650,000). AlphaScreen MITF homodimerization, bead proximity signal. AID 1259374, 2018. inhibition, % at 2.6 µM; in the data active = inhibition above about 50%;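 note: 0% = vehicle wells with protein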
TEAD-YAP block – TEAD-YAP interaction inhibition, primary screen, TEAD-YAP interaction inhibitor project, luminescence, HEK-TIYL cells | TEAD-Gal4/YAP UAS-luciferase luminescence | AID 1259422, 2018 | inhibition, % at 9.12 µM | actives 1.4% (n = 640,000); in the data active = inhibition above about 32%;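 note: 0% = median of test compound wells and 100% = reference inhibitor wells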
MITF confirm – MITF inhibitors, retest of hits, confirmation, biochemical, AlphaScreen, triplicate; AID 1259372, 2018; inhibition, % at 2.6 µM; AlphaScreen MITF homodimerization, biotin/His-MITF beads; actives 16% (n = 4,700); shares compounds with MITF primary;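 active = inhibition above a cutoff derived from the DMSO control wells, cut at about 28% in these data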;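 note: 0% = MITF dimer wells with DMSO only; inhibitors lower the bead chemiluminescence by keeping MITF from dimerizing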
AS interf DR – AlphaScreen optical interference compounds, dose response, counter-screen, biochemical, HTS. shares compounds with MITF primary. AlphaScreen optical interference counterscreen, cell-free. IC50, µM. actives 6% (n = 480). AID 1259373, 2018; call rule not given here
AlphaScreen intf2 – AlphaScreen optical interference compounds, counter-screen for MITF inhibitor project, biochemical, triplicate; shares compounds with MITF primary; LysRS AlphaScreen counterscreen, signal interference; inhibition, % at 2.6 µM; actives 7.6% (n = 4,700); AID 1259376, 2018;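 active = inhibition above a cutoff derived from the DMSO control wells, cut at about 30% in these data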
* marks the source's active call; other numbers are inactive results; nt = no result shown.

SMILES	GPR151 activ	FBW7 act	MITF primary	TEAD-YAP block	MITF confirm	AlphaScreen intf2	others
Cc1nnc(SCc2nc3ccccc3[nH]2)n1C	0	0	74*	5	13	16
C=C(C)CN1C(=O)NC(CC)(C2CCN(C(=O)Cc3cc(OC)ccc3OC)CC2)C1=O (stereo unspecified)	0	1	28	-7	nt	nt
COC(=O)c1c(C)oc2c1cc(NS(=O)(=O)c1ccc(Br)cc1)c1ccccc12	0	0	6	4	nt	nt
CC1(C)OC2c3cc([N+](=O)[O-])ccc3OCN2c2ccccc21 (stereo unspecified)	-1	0	10	-2	nt	nt
Clc1cccc(CN2CCN(C3CCCCCC3)CC2)c1	-1	0	69*	1	-5	-6
CCOC(=O)C1=C(N)N(c2ccc(Cl)cc2)C2=C(C(=O)CCC2)C1c1ccc(CC)cc1 (stereo unspecified)	-1	1	11	7	nt	nt
C=CCn1c(COc2ccc(OC)cc2)nc2ccccc21	-1	0	-4	-59	nt	nt
C=CCN1C(=O)c2ccc(Br)cc2C1=O	0	0	-14	-5	nt	nt
COc1ccc2c(c1)C(C)CC(C)(C)N2C(=O)CNCc1ccco1 (stereo unspecified)	0	0	57*	-5	12	10
NC(=O)c1c(NC(=O)c2ccc(N3CCOCC3)c([N+](=O)[O-])c2)sc2c1CCCCC2	-1	0	13	-4	nt	nt
O=C(N1CCCCCC1)C1(S(=O)(=O)c2ccc(Cl)cc2)CC1	1	0	62*	11	3	-1
FC(F)(F)c1ccccc1CN1CCN(Cc2ccncc2)CC1	1	0	71*	4	-1	-4
Cc1ccc(OCCNCCC(=O)O)cc1	-2	0	57*	-8	-5	0
COc1ccc(N2CC(C(=O)NCc3ccc(Cl)cc3)CC2=O)cc1 (stereo unspecified)	1	0	4	7	nt	nt
CC(Sc1nccn1C)C(=O)NC(c1ccccc1)c1ccccc1 (stereo unspecified)	0	0	-18	-1	nt	nt
COc1cc2nc(CN3CCCC3c3nccs3)nc(N)c2cc1OC (stereo unspecified)	0	0	64*	30	61*	99*
COc1ccc(NCc2ccc(O)c3ncccc23)c(OC)c1	-1	-1	75*	8	46*	89*
COc1ccc(OC)c(CN2CCN(Cc3ccccc3[N+](=O)[O-])CC2)c1	0	-1	77*	5	7	16
CS(=O)(=O)N(CC(=O)Nc1cccc(F)c1)c1ccccc1F	5	0	-4	-1	nt	nt
FC(F)(F)c1ccccc1CN1CCN(Cc2ccccc2C(F)(F)F)CC1	1	0	70*	-6	4	8
Cc1ccc2nc(-c3ccc(NC(=O)c4ccc(I)cc4)cc3)oc2c1	-2	0	-13	-1	nt	nt
O=C(c1ccncc1)N1CCN(Cc2cccc3ccccc23)CC1	0	0	67*	-5	-3	4
COc1ccc(/C=N/Nc2ccc(C(F)(F)F)cn2)c(OC)c1	1	0	1	-7	nt	nt
Cc1ncc(CO)c(/C=N/N=C/c2cccc(Cl)c2Cl)c1O	-1	1	53*	8	-4	-4
Cc1c(C(=O)N/N=C/c2cccc(OC(=O)N3CCOCC3)c2)nnn1-c1nonc1N	1	0	-17	7	nt	nt
SMILES	GPR151 activ	FBW7 act	MITF primary	TEAD-YAP block	MITF confirm	AlphaScreen intf2	others
O=[N+]([O-])c1ccc(CN2CCN(c3ccc(Cl)cc3)CC2)o1	4	1	59*	7	16	12
COc1ccccc1CN1CCN(CC2CC3C=CC2C3)CC1 (stereo unspecified)	0	0	69*	9	-15	6
NC(=O)NC(=O)COC(=O)c1c2c(nc3ccccc13)/C(=C\c1ccco1)CCC2	-1	0	61*	-4	79*	-7	AS interf DR=>7
CCC(C)NCCOCCOc1ccc(C)cc1Cl (stereo unspecified)	1	0	77*	-6	5	19
COc1ccccc1C(=O)Oc1ccc(C)cc1-n1nc2ccccc2n1	-9	0	16	-51	nt	nt
C/C=C/c1ccc(OCC(O)CN2CCN(Cc3ccc4c(c3)OCO4)CC2)c(OC)c1 (stereo unspecified)	2	0	64*	6	15	14
COc1ccc(OC)c(NC(=O)c2ccc3c(=O)n(Cc4ccccc4)c(=S)[nH]c3c2)c1	-1	0	-3	-11	nt	nt
COc1cc(OC)nc(Oc2cccnc2C(=O)NNc2ccccc2)n1	2	-1	54*	-7	36*	70*
Cc1ccc2c3c(ccc2n1)NC1=C(C(=O)CCC1)C3c1ccccc1 (stereo unspecified)	-1	0	-1	15	nt	nt
COc1ccc(C(Nc2cc(C)ccn2)c2ccc3ccc(C)nc3c2O)cc1OC (stereo unspecified)	0	0	20	28	nt	nt
CC(C)N(C)Cc1nnnn1CC(=O)N(C)CC1COc2ccccc2O1 (stereo unspecified)	-1	0	13	9	nt	nt
O=C(CN1CCN(Cc2ccc(Cl)c(Cl)c2)CC1)c1ccco1	0	0	61*	-1	7	19
COc1ccccc1/C=C/C(=O)NCC(=O)N=Nc1c(O)[nH]c2ccc([N+](=O)[O-])cc12	3	0	4	1	nt	nt
CC1(C)[C@@H](O)CC[C@]2(C)[C@H]3C(=O)C=C4[C@@H]5C[C@@](C)(C(=O)O)CC[C@]5(C)CC[C@@]4(C)[C@]3(C)CC[C@@H]12	-1	0	-12	9	nt	nt
CC1CN2C(=O)Cc3c(S(=O)(=O)Nc4ccc(F)cc4)ccc(c32)S1 (stereo unspecified)	0	0	10	23	nt	nt
Cc1ccc(C)c(OCCCCNCCO)c1C	0	0	56*	1	-13	-3
CS(=O)(=O)N(CC(=O)NCc1cccnc1)c1ccccc1F	-1	0	-4	-1	nt	nt
Cc1cc2c(cc1C)C(c1ccccc1C)CC(=O)N2 (stereo unspecified)	0	0	5	6	nt	nt
Brc1ccc(/C=N/n2cnnc2)cc1	0	0	18	11	nt	nt
COc1ccc(C(=O)NC(=S)N2CCN(Cc3ccccc3)CC2)cc1OC	-1	0	18	-2	nt	nt
COc1ccc(-c2ncc(C(N)=O)s2)cn1	-5	0	7	-5	nt	nt
COc1cccc(OC)c1OCC(O)CN1CCN(c2ccccn2)CC1 (stereo unspecified)	-2	0	6	4	nt	nt
N[C@@H](Cc1ccc(Br)cc1)C(=O)N1CCC(Nc2cccc3c(=O)[nH]cnc23)CC1	2	0	6	-4	nt	nt
